Data from PubChem BioAssay AID1159580 (chemical genetic matrix, 2015).
Several values for one entry are separate records, joined by “and”; a condition that tells them apart may be missing. Identical values can stand only once. Among all 5,500 compounds or so, about 2,000 (36%) were called active. About 18% were inconclusive and are not listed. No stated cut-off is given here; in the data, active means normalized growth mostly below about 0.91 (no sharp cut-off); inconclusive means no clear call, values can overlap the other calls; inactive means mostly above about 0.92. The list shows a part of the results.

Assay: chemical genetic growth profiling, strain panel (AID 1159580);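 further: tested at 20 µM; growth read once vehicle control cultures reached saturation at 30 °C; 1 = growth at the plate median or of vehicle wells; lower values mean less growth of the strain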
Settings: S. cerevisiae deletion strains, growth OD

Measured: normalized growth

COc1ccc2c(=O)c(CC(=O)O)coc2c1
inactive: locus YAL021C, strain ccr4, hits give low values 1.01 | locus YAL026C, strain drs2, hits give low values 0.984 | locus YAL030W, strain snc1, hits give low values 0.983 | locus YBL061C, strain skt5, hits give low values 0.989 | locus YBR009C, strain hhf1, hits give low values 0.987 | locus YBR021W, strain FUR4, hits give low values 1.02 | locus YBR023C, strain chs3, hits give low values 0.999 | locus YBR171W, strain sec66, hits give low values 0.956 | locus YBR229C, strain ROT2, hits give low values 1 | locus YBR231C, strain swc5, hits give low values 0.972 | locus YBR279W, strain paf1, hits give low values 0.997 | locus YCL011C, strain gbp2, hits give low values 0.995 | locus YCL016C, strain dcc1, hits give low values 1.04 | locus YCL029C, strain bik1, hits give low values 1 | locus YCL061C, strain MRC1, hits give low values 1 | locus YCL069W, strain vba3, hits give low values 0.975 | locus YCR088W, strain abp1, hits give low values 0.971 | locus YDL005C, strain med2, hits give low values 0.985 | locus YDL035C, strain GPR1, hits give low values 1.03 | locus YDL040C, strain nat1, hits give low values 0.979 | locus YDL074C, strain BRE1, hits give low values 1.05 | locus YDL101C, strain DUN1, hits give low values 0.987 | locus YDL134C, strain PPH21, hits give low values 1.01 | locus YDL185W, strain tfp1, hits give low values 0.984 | locus YDL192W, strain arf1, hits give low values 1.01 | locus YDR001C, strain nth1, hits give low values 0.995 | locus YDR069C, strain doa4, hits give low values 0.953 | locus YDR101C, strain arx1, hits give low values 1.04 | locus YDR137W, strain rgp1, hits give low values 1 | locus YDR159W, strain sac3, hits give low values 0.926 | locus YDR162C, strain NBP2, hits give low values 1.05 | locus YDR195W, strain ref2 0.964 | locus YDR297W, strain sur2, hits give low values 0.965 | locus YDR318W, strain mcm21, hits give low values 0.991 | locus YDR334W, strain swr1, hits give low values 0.968 | locus YDR335W, strain msn5, hits give low values 0.987 | locus YDR388W, hits give low values 1 | locus YDR392W, strain spt3, hits give low values 0.939 | locus YDR502C, strain sam2, hits give low values 0.991 | locus YEL003W, strain gim4, hits give low values 0.98 | locus YEL037C, strain rad23, hits give low values 0.977 | locus YEL061C, strain CIN8 (second series), hits give low values 0.973 | locus YEL061C, strain CIN8, hits give low values 1.01 | locus YER015W, strain faa2, hits give low values 0.976 | locus YER016W, strain bim1, hits give low values 0.986 | locus YER110C, hits give low values 0.976 | locus YER111C, strain swi4, hits give low values 0.981 | locus YER155C, strain BEM2 (second series), hits give low values 0.981 | locus YER155C, strain BEM2, hits give low values 0.989 | locus YER167W, strain BCK2, hits give low values 1.01 | locus YFR010W, strain ubp6, hits give low values 0.969 | locus YGL078C, strain dbp3, hits give low values 0.96 | locus YGL086W, strain mad1, hits give low values 1.02 | locus YGL167C, strain pmr1, hits give low values 0.992 | locus YGL173C, strain kem1, hits give low values 0.982 | locus YGL227W, strain vid30, hits give low values 0.984 | locus YGL240W, strain doc1, hits give low values 0.951 | locus YGL248W, strain PDE1, hits give low values 1.01 | locus YGL253W, strain hxk2, hits give low values 0.961 | locus YGR078C, strain PAC10, hits give low values 1.01 | locus YGR135W, strain pre9, hits give low values 0.949 | locus YGR252W, strain gcn5, hits give low values 0.987 | locus YHR013C, strain ard1, hits give low values 1.02 | locus YHR027C, strain rpn1, hits give low values 0.969 | locus YHR030C, strain SLT2, hits give low values 1.01 | locus YHR079C, strain IRE1 (second series), hits give low values 0.984 | locus YHR079C, strain IRE1, hits give low values 0.991 | locus YHR094C, strain hxt1, hits give low values 0.983 | locus YHR129C, strain ARP1, hits give low values 1 | locus YHR142W, strain chs7, hits give low values 0.995 | locus YHR200W, strain rpn10, hits give low values 1.01 | locus YIL066C, strain RNR3, hits give low values 1 | locus YIL073C, strain SPO22, hits give low values 0.974 | locus YIL125W, strain kgd1, hits give low values 1 | locus YIR030C, strain dcg1, hits give low values 1 | locus YJL092W, strain hpr5, hits give low values 0.974 | locus YJL095W, strain BCK1 (second series), hits give low values 0.962 | locus YJL095W, strain BCK1, hits give low values 1.01 and 1.02 | locus YJL115W, strain asf1, hits give low values 0.984 | locus YJL129C, strain trk1, hits give low values 0.996 | locus YJL134W, strain LCB3, hits give low values 0.999 | locus YJL154C, strain vps35, hits give low values 0.987 | locus YJL164C, strain tpk1, hits give low values 1.01 | locus YJL166W, strain qcr8, hits give low values 0.973 | locus YJL168C, strain set2, hits give low values 0.987 | locus YJL187C, strain SWE1 (second series), hits give low values 0.993 | locus YJL187C, strain SWE1, hits give low values 0.977 | locus YJR043C, strain POL32, hits give low values 1.05
